Experimental data from PubChem BioAssay AID492956 (The Scripps Research Institute Molecular Screening Center, 2010).
“And” between values parts separate entries of the source, which are not always exact repeats. Equal entries are not always repeated. Hit rate of the full screen: of about 340,000 compounds, about 3,300 (0.97%) were called active. The list comes from a sample in which actives are over-represented; it also holds similar structures and randomly drawn compounds. Values without a mark were called inactive.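 The calls were made as follows: active = inhibition above the mean over all tested compounds plus 3 SD (cut at about 30% in these data); inactive = the rest.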

biological target: Platelet-activating factor acetylhydrolase 2, cytoplasmic (Homo sapiens) (UniProt Q99487); assay: inhibition of cytoplasmic PAF acetylhydrolase 2 – biochemical, fluorescence polarization, human, primary screen (AID 492956); settings: recombinant PAFAH2, FP-rhodamine activity probe, at 3.39 µM, stronger effect = higher value;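 also: inhibitors block probe labeling of enzyme so polarization drops; 0% = enzyme with DMSO and 100% = wells lacking PAFAH2 protein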

Structure (SMILES)	inhibition
O=S(=O)(NCc1ccccc1Br)c1ccccc1Br	3.56%
Cc1nnc(NC(=O)CSc2nccn2-c2cccc(C)c2C)s1	6.92%
Cc1cc(N)n(-c2ccc(S(=O)(=O)N3CCCC3)cc2[N+](=O)[O-])n1	3.65%
CC1(C)NC(=O)N(CC(=O)Nc2cc(C(F)(F)F)cc(C(F)(F)F)c2)C1=O	2.33%
Cc1ccccc1Nc1nc(N)nc(CSc2ccccc2)n1	3.88%
N#Cc1ccc(N2Cc3ccccc3/C2=N/C(=O)Nc2ccc(Cl)cc2)cc1	-0.92%
CN(C)S(=O)(=O)c1cccc(NC(=O)COC(=O)c2cc(=O)[nH]c(=O)[nH]2)c1	0.25%
COC(=O)c1cc(C(=O)OCC(=O)Nc2cc(C)on2)cc([N+](=O)[O-])c1	-6.33%
Cc1ccc(OCC(=O)Nc2cccc3c2CCCC3)cc1C	-17.9%
CC(=O)Nc1cccc(C(=O)OCC(=O)c2ccc3c(c2)OCO3)c1	-2.44%
CCCNC(=O)CCc1c(C)nc2c(c(C)nn2-c2ccc(C)cc2)c1C	-8.03%
CC(C)CNC(=O)COC(=O)/C=C/c1ccccc1[N+](=O)[O-]	72.8% (active)
Cc1cc(C)n(CCNCc2c(C(=O)N3C[C@@H](C)O[C@@H](C)C3)nc3ccc(Cl)cn23)n1	0.53%
Cc1cc(C(=O)OCC(=O)c2c(N)n(C)c(=O)n(C)c2=O)c(C)o1	10.2%
c1ccc(CCC2=NCCn3cccc32)cc1	-3.37% and -2.16%
c1coc(-c2nc3nc4ccccc4n3nc2-c2ccco2)c1	45.7% (active)
S=C(NCc1ccco1)NCc1ccccc1Cl	2.25%
O=C(COC(=O)/C=C/c1ccc(OC(F)F)cc1)NC1CCCCC1	59.9% (active)
COc1cc(/C=C/C(=O)OCC(=O)NC2CC2)cc(OC)c1OC	9.4%
Clc1ccc(C2[C@H]3CN(CC4CCCCC4)[C@H](c4ccccc4)C34CC2(c2cccnc2)C4)cn1 (stereo not given in full)	-11.3%
Cc1cc(C)cc(NC(=O)COC(=O)c2cc(C)oc2C)c1	60.9% (active)
CCC(CC)c1nnc(NC(=O)c2nn(C)c(=O)c3ccccc23)s1	0.88%
O=C(O)Cc1csc(NC(=O)CSc2nnnn2-c2ccc(O)cc2)n1	1.29%
COc1ccccc1CNC(=O)COC(=O)c1sc(C)nc1C	36.3% (active)
O=C(COC(=O)/C=C/c1ccc(S(=O)(=O)N2CCCCCC2)cc1)NCc1ccccc1Cl	33.9% (active)
O=C(Nc1ccc(-c2cscn2)cc1)C1CCCN(Cc2ccc(CO)o2)C1 (stereo not given)	-10.4%
CCOc1ccc(NC(=O)C2CCN(C(=O)N3CCOc4ccccc43)CC2)cc1	-3.71%
O=C(COC(=O)c1ncc(Cl)c(Cl)c1Cl)NCc1cccs1	-5.72%

Structure (SMILES)	inhibition
C(#CCN1CCOCC1)CCCN1CCOCC1	6.41%
O=C(N/N=C/c1cc([N+](=O)[O-])ccc1O)/C(=C\c1cccs1)NC(=O)c1ccccc1	-3.54%
COC(CCN(C)C)(c1ccccc1)c1ccccc1	3.5%
CN(C)C(=O)c1ccc(NC(=O)COC(=O)c2cc3c(s2)CCCCC3)cc1	22.8%
CCn1c(N)c(Br)c(=O)[nH]c1=O	-4.56%
CCc1cccc(C)c1NC(=O)COC(=O)Cc1ccsc1	7.53%
Cc1cc(C)cc(NC(=O)CCN2C(=O)c3ccccc3C2=O)c1	-14%
CC(NC(=O)COC(=O)c1ccc2c(c1)OCO2)c1ccccc1 (stereo not given)	55% (active)
CCOC(=O)c1c(-c2ccccc2)oc2cc(Br)c(O)c(C=O)c12	6.96%
COc1ccc(C(=O)OCC(=O)Nc2cccc(C(C)=O)c2)cc1OC	81.3% (active)
O=C(c1ccc(F)cc1)N1CCCC(C(=O)N2CCCCC2)C1 (stereo not given)	-1.35%
CC(C)(C)OC(=O)C[C@@H]1C/C=C\C[C@H](CC(=O)N[C@@H](CO)Cc2ccccc2)C(=O)N[C@H](Cc2ccccc2)COC1=O	-5.38%
Cc1ccc(Cc2nnc(SCC(=O)Nc3ccccc3C)[nH]c2=O)cc1	6.57%
Cc1oc2cc(Br)c(O)c(Br)c2c1C(=O)c1ccccc1	59.6% (active)
O=C(COC(=O)c1ncc(Cl)c(Cl)c1Cl)NCc1ccccc1	-0.64%
Cc1cc(OCC(=O)NCC(O)c2ccccc2)c2c(C)c(C)c(=O)oc2c1 (stereo not given)	0.4%
COC(=O)c1sc(-c2ccc(C(C)(C)C)cc2)cc1NC(=O)/C=C/C(=O)O	-3.2%
CCCCNS(=O)(=O)c1ccc2nc(SCC(=O)Nc3cc(C)cc(C)c3)[nH]c2c1	-16.9%
O=C(CCC(=O)c1cccs1)NC1CCCCCC1	8.2%
O=C(COC(=O)CCCN1C(=O)c2cccc3cccc(c23)C1=O)NC1CCS(=O)(=O)C1 (stereo not given)	3.81%
C=CCNC(=O)/C=C/c1ccc(C(C)C)cc1	10%
O=C(CN(Cc1ccccc1)C(=O)c1ccc2c(c1)OCCO2)NCc1ccc2c(c1)OCO2	1.54%
Cc1cc(NC(=O)COC(=O)/C=C/c2ccc(C)o2)no1	33.3% (active)
O=C1/C(=C/c2cccs2)CCC1C1CCCC1 (stereo not given)	5.54%
CCN(CC)c1ccc(NC(=O)CN2C(=O)NC3(CCc4ccccc43)C2=O)cc1 (stereo not given)	-0.31%
CC(=O)Nc1ccc(NC(=O)COc2ccc(-c3ccccc3)cc2)cc1	-5.15%
CCOC(=O)NC(=O)/C(C#N)=C\c1ccccc1	-7.65%
